Laboratory results as given in PubChem BioAssay (NCI).
The panel holds about 83,000 compounds, 20% with a hit somewhere; the sample as a whole holds those more often.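 Cell lines were cultured in 96-well plates, exposed to a single compound concentration, and assessed for percent growth 48 hours later.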 Calls of active or inactive are those of the source. Rule for the calls: active = growth percent below 10; inactive = the rest.

Assays:
Experiment in all cases: NCI-60 one-dose screen, 48 h (100 = growth as untreated, 0 = no growth, -100 = all killed)
SK-MEL-2 melanoma = conditions: 10 µM unless noted
EKVX NSCLC = conditions: 10 µM unless noted
SN12C renal = conditions: 10 µM unless noted
UO-31 renal = conditions: 10 µM unless noted
TK-10 renal = conditions: 10 µM unless noted
ACHN renal = conditions: 10 µM unless noted
CAKI-1 renal = conditions: 10 µM unless noted
A498 renal = conditions: 10 µM unless noted
MOLT-4 leukemia = conditions: 10 µM unless noted
SR leukemia = conditions: 10 µM unless noted
RPMI-8226 leukemia = conditions: 10 µM unless noted
OVCAR-8 ovarian = conditions: 10 µM unless noted
OVCAR-5 ovarian = conditions: 10 µM unless noted
OVCAR-4 ovarian = conditions: 10 µM
IGROV1 ovarian = conditions: 10 µM unless noted
OVCAR-3 ovarian = conditions: 10 µM unless noted
HS 578T breast = conditions: 10 µM unless noted
NCI/ADR-RES ovarian = conditions: 10 µM unless noted
CCRF-CEM leukemia = conditions: 10 µM unless noted
SK-OV-3 ovarian = conditions: 10 µM unless noted

Measured: growth

CCc1ccc(NC(=O)N[C@@H](Cc2cc(F)cc(F)c2)C(=O)N[C@@H]2C(=O)N3C[C@H](O)C[C@H]3C(=O)N3CCOC[C@H]3C(=O)N[C@@H](C)C(=O)N3C[C@H](C)C[C@H]3C(=O)O[C@H]2C)cc1
inactive: SK-MEL-2 melanoma 29% | EKVX NSCLC 79% | SN12C renal 24.3% | UO-31 renal 78.7% | TK-10 renal 95.8% | ACHN renal 103% | CAKI-1 renal 84.4% | A498 renal 38.6% | MOLT-4 leukemia 43.3% | SR leukemia 48.3% | RPMI-8226 leukemia 17.2% | OVCAR-8 ovarian 62.3% | OVCAR-5 ovarian 46.3% | OVCAR-4 ovarian 12.8% | IGROV1 ovarian 49.4% | OVCAR-3 ovarian 16.8% | HS 578T breast 41.2% | NCI/ADR-RES ovarian 107%

Nc1nc(Nc2ccccc2)c2ncn(Cc3ccc4c(c3)OCO4)c2n1
active: NCI/ADR-RES ovarian 9.58%
inactive: SK-MEL-2 melanoma 12.2% | EKVX NSCLC 48.7% | SN12C renal 43% | UO-31 renal 49.3% | TK-10 renal 63.3% | ACHN renal 56.7% | CAKI-1 renal 31.5% | CCRF-CEM leukemia 66.8% | MOLT-4 leukemia 13.4% | SR leukemia 13.6% | RPMI-8226 leukemia 30.6% | OVCAR-8 ovarian 55.1% | OVCAR-5 ovarian 71.5% | SK-OV-3 ovarian 51.2% | IGROV1 ovarian 64.2% | OVCAR-3 ovarian 24.1% | HS 578T breast 42.8%

O=C(NNc1ccc(-c2ccccc2)nn1)c1ccccc1
inactive: SK-MEL-2 melanoma 107% | EKVX NSCLC 95.2% | SN12C renal 97.2% | UO-31 renal 89% | TK-10 renal 107% | ACHN renal 100% | CAKI-1 renal 82.2% | CCRF-CEM leukemia 107% | MOLT-4 leukemia 90.3% | SR leukemia 103% | RPMI-8226 leukemia 102% | OVCAR-8 ovarian 99.5% | OVCAR-5 ovarian 100% | OVCAR-4 ovarian 96% | IGROV1 ovarian 99.3% | OVCAR-3 ovarian 108% | HS 578T breast 103% | NCI/ADR-RES ovarian 102%

CCN1CCN(CC(=O)Nc2nc3ccc(NCc4ccc(Cl)cc4)cc3s2)CC1
inactive: SK-MEL-2 melanoma 86.4% | EKVX NSCLC 86.3% | SN12C renal 68.4% | UO-31 renal 59.6% | TK-10 renal 96.8% | ACHN renal 83.3% | CAKI-1 renal 68.3% | A498 renal 58.4% | MOLT-4 leukemia 54.4% | SR leukemia 15.8% | RPMI-8226 leukemia 39.6% | OVCAR-8 ovarian 78% | OVCAR-5 ovarian 74.6% | OVCAR-4 ovarian 80.4% | IGROV1 ovarian 70.9% | OVCAR-3 ovarian 62.1% | HS 578T breast 70.5% | NCI/ADR-RES ovarian 82.6%

Nc1cc(Cl)cc2cccnc12
inactive: SK-MEL-2 melanoma 119% | EKVX NSCLC 102% | SN12C renal 91.1% | UO-31 renal 67.9% | TK-10 renal 109% | ACHN renal 102% | CAKI-1 renal 101% | CCRF-CEM leukemia 55.7% | MOLT-4 leukemia 77.8% | SR leukemia 94% | RPMI-8226 leukemia 92.9% | OVCAR-8 ovarian 111% | OVCAR-5 ovarian 101% | OVCAR-4 ovarian 117% | SK-OV-3 ovarian 95% | IGROV1 ovarian 126% | OVCAR-3 ovarian 119% | HS 578T breast 114% | NCI/ADR-RES ovarian 101%

C=C(C)[C@@H]1CC[C@]2(C(=O)NCCNCCNCCN)CC[C@]3(C)[C@H](CC[C@@H]4[C@@]5(C)CCC(=O)C(C)(C)[C@@H]5CC[C@]43C)[C@@H]12
inactive: SK-MEL-2 melanoma 56.4% [100 µM] | EKVX NSCLC 11.4% [100 µM] | A498 renal 80.8% [100 µM] | SK-OV-3 ovarian 70.5% [100 µM] | HS 578T breast 47.8% [100 µM]
active: SN12C renal -88.5% [100 µM] | UO-31 renal -96.4% [100 µM] | TK-10 renal -77.7% [100 µM] | ACHN renal -83.3% [100 µM] | CAKI-1 renal -8.79% [100 µM] | SR leukemia 4.96% [100 µM] | RPMI-8226 leukemia -30.7% [100 µM] | OVCAR-8 ovarian -75% [100 µM] | OVCAR-5 ovarian -44.1% [100 µM] | IGROV1 ovarian -84.8% [100 µM] | OVCAR-3 ovarian -72.5% [100 µM] | NCI/ADR-RES ovarian -73.3% [100 µM]

CCOC(=O)c1ccc2nc(-c3c(C)nn(-c4ccccc4)c3N3CCOCC3)[nH]c2c1
inactive: SK-MEL-2 melanoma 110% | EKVX NSCLC 87.5% | SN12C renal 90.9% | UO-31 renal 69.1% | TK-10 renal 147% | ACHN renal 86.2% | CAKI-1 renal 78.6% | CCRF-CEM leukemia 88.8% | MOLT-4 leukemia 84.4% | SR leukemia 74% | RPMI-8226 leukemia 84.4% | OVCAR-8 ovarian 93.4% | OVCAR-5 ovarian 103% | OVCAR-4 ovarian 87.1% | SK-OV-3 ovarian 95.3% | IGROV1 ovarian 81.4% | OVCAR-3 ovarian 93.5% | NCI/ADR-RES ovarian 95.9%

C=C(C)[C@@H]1CC[C@]2(C(=O)N3CCN(C)CC3)CC[C@]3(C)[C@H](CC[C@@H]4[C@@]5(C)C/C(=C/c6ccncc6)[C@H](O)C(C)(C)[C@@H]5CC[C@]43C)[C@@H]12
active: SK-MEL-2 melanoma -60.1% [100 µM] | EKVX NSCLC -1.55% [100 µM] | SN12C renal -44.2% [100 µM] | UO-31 renal -61.4% [100 µM] | ACHN renal -0.441% [100 µM] | CCRF-CEM leukemia -5.24% [100 µM] | MOLT-4 leukemia -24.4% [100 µM] | SR leukemia -14.3% [100 µM] | RPMI-8226 leukemia -26.6% [100 µM] | OVCAR-8 ovarian -57.9% [100 µM] | OVCAR-5 ovarian 7.38% [100 µM] | SK-OV-3 ovarian 0.185% [100 µM] | IGROV1 ovarian -23.5% [100 µM] | OVCAR-3 ovarian -50% [100 µM] | HS 578T breast -19.5% [100 µM] | NCI/ADR-RES ovarian -64% [100 µM]
inactive: TK-10 renal 22% [100 µM] | CAKI-1 renal 12.1% [100 µM]

O=C(COc1cccc(/C=C2\Oc3ccccc3C2=O)c1)c1ccc([N+](=O)[O-])cc1
inactive: SK-MEL-2 melanoma 92.1% | EKVX NSCLC 95% | SN12C renal 92.6% | UO-31 renal 81.2% | TK-10 renal 119% | ACHN renal 101% | CAKI-1 renal 108% | A498 renal 100% | MOLT-4 leukemia 72% | SR leukemia 80.9% | RPMI-8226 leukemia 75.5% | OVCAR-8 ovarian 97.1% | OVCAR-5 ovarian 97.1% | OVCAR-4 ovarian 97% | SK-OV-3 ovarian 121% | OVCAR-3 ovarian 88.5% | HS 578T breast 98.4% | NCI/ADR-RES ovarian 79.1%

NC(=S)Cc1ccccc1
inactive: SK-MEL-2 melanoma 103% | EKVX NSCLC 97.9% | SN12C renal 94.7% | UO-31 renal 84.4% | TK-10 renal 94.3% | ACHN renal 98.1% | CAKI-1 renal 89.1% | CCRF-CEM leukemia 105% | MOLT-4 leukemia 103% | SR leukemia 97.9% | RPMI-8226 leukemia 99.2% | OVCAR-8 ovarian 103% | OVCAR-5 ovarian 100% | OVCAR-4 ovarian 97% | SK-OV-3 ovarian 103% | IGROV1 ovarian 107% | HS 578T breast 102% | NCI/ADR-RES ovarian 105%

Cn1c(=O)c(C#N)c(-c2ccco2)n2c(S(=O)(=O)Cc3ccccc3)nnc12
inactive: SK-MEL-2 melanoma 58.5% | EKVX NSCLC 99.7% | SN12C renal 110% | UO-31 renal 41.4% | TK-10 renal 78.3% | ACHN renal 65.9% | CAKI-1 renal 82.4% | A498 renal 84.8% | MOLT-4 leukemia 102% | SR leukemia 65.3% | RPMI-8226 leukemia 80.4% | OVCAR-8 ovarian 48.9% | OVCAR-5 ovarian 99.3% | OVCAR-4 ovarian 81.9% | SK-OV-3 ovarian 111% | OVCAR-3 ovarian 103% | HS 578T breast 124% | NCI/ADR-RES ovarian 90.4%

CCOc1cc(NC(=O)c2ccccc2)c(OCC)cc1N
inactive: SK-MEL-2 melanoma 112% | EKVX NSCLC 113% | SN12C renal 113% | UO-31 renal 102% | TK-10 renal 112% | ACHN renal 118% | CAKI-1 renal 102% | A498 renal 113% | MOLT-4 leukemia 101% | SR leukemia 110% | RPMI-8226 leukemia 113% | OVCAR-8 ovarian 113% | OVCAR-5 ovarian 113% | SK-OV-3 ovarian 114% | IGROV1 ovarian 84.8% | OVCAR-3 ovarian 108% | HS 578T breast 100% | NCI/ADR-RES ovarian 111%

C#CC(OC(=O)N(C)C)(c1ccccc1)c1ccc(F)cc1 (stereo not drawn)
inactive: SK-MEL-2 melanoma 102% | EKVX NSCLC 116% | SN12C renal 96.7% | UO-31 renal 89.3% | TK-10 renal 125% | ACHN renal 101% | CAKI-1 renal 91.8% | A498 renal 105% | MOLT-4 leukemia 98% | SR leukemia 108% | RPMI-8226 leukemia 128% | OVCAR-8 ovarian 93.5% | OVCAR-5 ovarian 93.4% | OVCAR-4 ovarian 107% | SK-OV-3 ovarian 114% | OVCAR-3 ovarian 133% | HS 578T breast 128% | NCI/ADR-RES ovarian 89.3%

COCCCNc1nc(NC(=O)c2cc(Br)cc(C(F)(F)F)c2)cc(-c2cccnc2)n1
inactive: SK-MEL-2 melanoma 80.6% | EKVX NSCLC 96% | SN12C renal 89.1% | UO-31 renal 60.6% | TK-10 renal 95.8% | ACHN renal 87.4% | CAKI-1 renal 81.4% | CCRF-CEM leukemia 80.8% | MOLT-4 leukemia 80.1% | SR leukemia 83.4% | RPMI-8226 leukemia 65.6% | OVCAR-8 ovarian 87.5% | OVCAR-5 ovarian 100% | OVCAR-4 ovarian 92.3% | SK-OV-3 ovarian 92.2% | IGROV1 ovarian 91.3% | OVCAR-3 ovarian 109% | HS 578T breast 83% | NCI/ADR-RES ovarian 99.5%
